# Assay results published in the supplement of paper PMC4022240.
# ± gives the standard deviation.
# T1: HaloTag-ATRX ADD domain (163-292)
# T1 chain: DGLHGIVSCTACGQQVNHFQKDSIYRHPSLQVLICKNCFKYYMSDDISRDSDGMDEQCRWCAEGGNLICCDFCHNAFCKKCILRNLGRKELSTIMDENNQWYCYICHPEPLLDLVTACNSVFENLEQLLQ
# Experiments:
# Experiment in all cases: peptide microarray binding signal (635 nm), min-max normalized on array (fraction of array maximum); higher = stronger binding
# Conditions in all cases: peptide region: H4 38-50
# [1] = target: T1, HaloTag-ATRX ADD domain (163-292)
# In short: (§1)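 Triplicate spots of histone 13-mer peptide–cellulose conjugates with a Cy3 tracer were printed on nitrocellulose and probed for 1 h at 4°C with biotin-labelled HaloTag reader fusions (10 nM to 1 μM) plus streptavidin-Alexa Fluor 647 or rabbit histone antibodies (1:10,000 to 1:2,000) plus anti-rabbit Alexa 647. An Axon GenePix 4000B read the 635 nm channel. Binding signal is the spot-triplicate mean intensity after min-max scaling within each library.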
# [2] = target: HaloTag-ING2 PHD (mouse Ing2 200-280)
# In short: as §1
# [3] = target: anti-H3K4me3 antibody ab8580
# In short: as §1
# [4] = target: anti-H3K9me3 antibody ab8898
# In short: as §1
# [5] = peptide modifications: H4K44me1 H4R45me2a, binder concentration: 1:2,000 dilution
# [6] = peptide modifications: H4K44me1 H4R45me2a, binder concentration: 1:10,000 dilution
# [7] = peptide modifications: H4K44me1 H4R45me2s, binder concentration: 1:2,000 dilution
# [8] = peptide modifications: H4K44me1 H4R45me2s, binder concentration: 1:10,000 dilution
# [9] = peptide modifications: H4K44me2, binder concentration: 1:2,000 dilution
# [10] = peptide modifications: H4K44me2, binder concentration: 1:10,000 dilution
# [11] = peptide modifications: H4K44me2 H4R45cit, binder concentration: 1:2,000 dilution
# [12] = peptide modifications: H4K44me2 H4R45cit, binder concentration: 1:10,000 dilution
# [13] = peptide modifications: H4K44me2 H4R45me1, binder concentration: 1:2,000 dilution
# [14] = peptide modifications: H4K44me2 H4R45me2a, binder concentration: 1:2,000 dilution
# [15] = peptide modifications: H4K44me2 H4R45me2a, binder concentration: 1:10,000 dilution
# [16] = peptide modifications: H4K44me2 H4R45me2s, binder concentration: 1:2,000 dilution
# [17] = peptide modifications: H4K44me2 H4R45me2s, binder concentration: 1:10,000 dilution
# [18] = peptide modifications: H4K44me3, binder concentration: 1:2,000 dilution
# [19] = peptide modifications: H4K44me3, binder concentration: 1:10,000 dilution
# [20] = peptide modifications: H4K44me3 H4R45cit, binder concentration: 1:2,000 dilution
# [21] = peptide modifications: H4K44me3 H4R45cit, binder concentration: 1:10,000 dilution
# [22] = peptide modifications: H4K44me3 H4R45me1, binder concentration: 1:2,000 dilution
# [23] = peptide modifications: H4K44me3 H4R45me1, binder concentration: 1:10,000 dilution
binder,measurement,setting,value
ARRGGVKRISGLI [H4 38-50 A R R G G V Kme Rme2a I S G L I],peptide microarray binding signal,"[1]; peptide modifications: H4K44me1 H4R45me2a, binder concentration: 50 nM",0.0254 ± 0.0015
same,peptide microarray binding signal,"[1]; peptide modifications: H4K44me1 H4R45me2a, binder concentration: 500 nM",0.016 ± 0.00078
same,peptide microarray binding signal,"[2]; peptide modifications: H4K44me1 H4R45me2a, binder concentration: 10 nM",0.0305 ± 0.00031
same,peptide microarray binding signal,"[2]; peptide modifications: H4K44me1 H4R45me2a, binder concentration: 100 nM",0.0275 ± 0.00071
same,peptide microarray binding signal,[3]; [5],0.00417 ± 0.00012
same,peptide microarray binding signal,[3]; [6],0.00987 ± 0.00037
same,peptide microarray binding signal,[4]; [5],0.00331 ± 7.1e-05
same,peptide microarray binding signal,[4]; [6],0.00974 ± 0.0007
ARRGGVKRISGLI [H4 38-50 A R R G G V Kme Rme2s I S G L I],peptide microarray binding signal,"[1]; peptide modifications: H4K44me1 H4R45me2s, binder concentration: 50 nM",0.006019 ± 2.1e-05
same,peptide microarray binding signal,"[1]; peptide modifications: H4K44me1 H4R45me2s, binder concentration: 500 nM",0.00619 ± 0.00016
same,peptide microarray binding signal,"[2]; peptide modifications: H4K44me1 H4R45me2s, binder concentration: 10 nM",0.0119 ± 0.00057
same,peptide microarray binding signal,"[2]; peptide modifications: H4K44me1 H4R45me2s, binder concentration: 100 nM",0.0102 ± 0.0013
same,peptide microarray binding signal,[3]; [7],0.00185 ± 0.00022
same,peptide microarray binding signal,[3]; [8],0.00451 ± 0.00035
same,peptide microarray binding signal,[4]; [7],0.00219 ± 0.00017
same,peptide microarray binding signal,[4]; [8],0.0034 ± 0.00013
ARRGGVKRISGLI [H4 38-50 A R R G G V Kme2 R I S G L I],peptide microarray binding signal,"[1]; peptide modifications: H4K44me2, binder concentration: 50 nM",0.0141 ± 0.0019
same,peptide microarray binding signal,"[1]; peptide modifications: H4K44me2, binder concentration: 500 nM",0.0244 ± 0.00095
same,peptide microarray binding signal,"[2]; peptide modifications: H4K44me2, binder concentration: 10 nM",0.0118 ± 0.00032
same,peptide microarray binding signal,"[2]; peptide modifications: H4K44me2, binder concentration: 100 nM",0.0304 ± 0.0032
same,peptide microarray binding signal,[3]; [9],0.00204 ± 0.00018
same,peptide microarray binding signal,[3]; [10],0.00359 ± 0.00012
same,peptide microarray binding signal,[4]; [9],0.00169 ± 3e-05
same,peptide microarray binding signal,[4]; [10],0.00231 ± 5.5e-05
ARRGGVKRISGLI [H4 38-50 A R R G G V Kme2 Rcit I S G L I],peptide microarray binding signal,"[1]; peptide modifications: H4K44me2 H4R45cit, binder concentration: 50 nM",0.00389 ± 6.7e-05
same,peptide microarray binding signal,"[1]; peptide modifications: H4K44me2 H4R45cit, binder concentration: 500 nM",0.00743
same,peptide microarray binding signal,"[2]; peptide modifications: H4K44me2 H4R45cit, binder concentration: 10 nM",0.007102 ± 3.2e-05
same,peptide microarray binding signal,"[2]; peptide modifications: H4K44me2 H4R45cit, binder concentration: 100 nM",0.0109 ± 0.00033
same,peptide microarray binding signal,[3]; [11],0.00136 ± 0.00012
same,peptide microarray binding signal,[3]; [12],0.00177 ± 2.9e-05
same,peptide microarray binding signal,[4]; [11],0.00104 ± 2.9e-05
same,peptide microarray binding signal,[4]; [12],0.0011 ± 2.9e-05
ARRGGVKRISGLI [H4 38-50 A R R G G V Kme2 Rme I S G L I],peptide microarray binding signal,"[1]; peptide modifications: H4K44me2 H4R45me1, binder concentration: 500 nM",0.00233 ± 8.5e-05
same,peptide microarray binding signal,"[2]; peptide modifications: H4K44me2 H4R45me1, binder concentration: 100 nM",0.00361 ± 0.00019
same,peptide microarray binding signal,[3]; [13],0.000491 ± 1.3e-05
same,peptide microarray binding signal,[4]; [13],0.000347 ± 9.2e-06
ARRGGVKRISGLI [H4 38-50 A R R G G V Kme2 Rme2a I S G L I],peptide microarray binding signal,"[1]; peptide modifications: H4K44me2 H4R45me2a, binder concentration: 50 nM",0.00665 ± 0.0002
same,peptide microarray binding signal,"[1]; peptide modifications: H4K44me2 H4R45me2a, binder concentration: 500 nM",0.00881 ± 0.00022
same,peptide microarray binding signal,"[2]; peptide modifications: H4K44me2 H4R45me2a, binder concentration: 10 nM",0.00859 ± 0.00016
same,peptide microarray binding signal,"[2]; peptide modifications: H4K44me2 H4R45me2a, binder concentration: 100 nM",0.0109 ± 0.00048
same,peptide microarray binding signal,[3]; [14],0.00187 ± 6e-05
same,peptide microarray binding signal,[3]; [15],0.00371 ± 0.00016
same,peptide microarray binding signal,[4]; [14],0.00208 ± 4.3e-05
same,peptide microarray binding signal,[4]; [15],0.00265 ± 9.3e-05
ARRGGVKRISGLI [H4 38-50 A R R G G V Kme2 Rme2s I S G L I],peptide microarray binding signal,"[1]; peptide modifications: H4K44me2 H4R45me2s, binder concentration: 50 nM",0.00586 ± 0.00025
same,peptide microarray binding signal,"[1]; peptide modifications: H4K44me2 H4R45me2s, binder concentration: 500 nM",0.0125 ± 0.00027
same,peptide microarray binding signal,"[2]; peptide modifications: H4K44me2 H4R45me2s, binder concentration: 10 nM",0.0175 ± 0.00042
same,peptide microarray binding signal,"[2]; peptide modifications: H4K44me2 H4R45me2s, binder concentration: 100 nM",0.0397 ± 0.019
same,peptide microarray binding signal,[3]; [16],0.00361 ± 0.00025
same,peptide microarray binding signal,[3]; [17],0.00611 ± 0.00033
same,peptide microarray binding signal,[4]; [16],0.0037 ± 0.00027
same,peptide microarray binding signal,[4]; [17],0.00484 ± 0.00089
ARRGGVKRISGLI [H4 38-50 A R R G G V Kme3 R I S G L I],peptide microarray binding signal,"[1]; peptide modifications: H4K44me3, binder concentration: 50 nM",0.00367 ± 6.4e-05
same,peptide microarray binding signal,"[1]; peptide modifications: H4K44me3, binder concentration: 500 nM",0.00671 ± 0.00031
same,peptide microarray binding signal,"[2]; peptide modifications: H4K44me3, binder concentration: 10 nM",0.00859 ± 9.7e-05
same,peptide microarray binding signal,"[2]; peptide modifications: H4K44me3, binder concentration: 100 nM",0.0129 ± 0.00014
same,peptide microarray binding signal,[3]; [18],0.00104 ± 4.6e-05
same,peptide microarray binding signal,[3]; [19],0.0016 ± 2.7e-05
same,peptide microarray binding signal,[4]; [18],0.0011 ± 0.0001
same,peptide microarray binding signal,[4]; [19],0.00161 ± 5.6e-05
ARRGGVKRISGLI [H4 38-50 A R R G G V Kme3 Rcit I S G L I],peptide microarray binding signal,"[1]; peptide modifications: H4K44me3 H4R45cit, binder concentration: 50 nM",0.0125 ± 0.00042
same,peptide microarray binding signal,"[1]; peptide modifications: H4K44me3 H4R45cit, binder concentration: 500 nM",0.0116 ± 0.0018
same,peptide microarray binding signal,"[2]; peptide modifications: H4K44me3 H4R45cit, binder concentration: 10 nM",0.00836 ± 0.00091
same,peptide microarray binding signal,"[2]; peptide modifications: H4K44me3 H4R45cit, binder concentration: 100 nM",0.00588 ± 0.0012
same,peptide microarray binding signal,[3]; [20],0.00387 ± 0.00082
same,peptide microarray binding signal,[3]; [21],0.00502 ± 0.00084
same,peptide microarray binding signal,[4]; [20],0.00444 ± 0.00077
same,peptide microarray binding signal,[4]; [21],0.00467 ± 0.00024
ARRGGVKRISGLI [H4 38-50 A R R G G V Kme3 Rme I S G L I],peptide microarray binding signal,"[1]; peptide modifications: H4K44me3 H4R45me1, binder concentration: 50 nM",0.002821 ± 2.4e-05
same,peptide microarray binding signal,"[1]; peptide modifications: H4K44me3 H4R45me1, binder concentration: 500 nM",0.00524 ± 8.9e-05
same,peptide microarray binding signal,"[2]; peptide modifications: H4K44me3 H4R45me1, binder concentration: 10 nM",0.0104 ± 0.0012
same,peptide microarray binding signal,"[2]; peptide modifications: H4K44me3 H4R45me1, binder concentration: 100 nM",0.0257 ± 0.006
same,peptide microarray binding signal,[3]; [22],0.00143 ± 5.5e-05
same,peptide microarray binding signal,[3]; [23],0.001655 ± 1.6e-05
same,peptide microarray binding signal,[4]; [22],0.000951
same,peptide microarray binding signal,[4]; [23],0.000865 ± 9e-06
